Results on 10 molecules are retold here after PubChem BioAssay (Tox21).

Test [1] in a line: qHTS assay to identify small molecule antagonists of the thyroid receptor (TR) signaling pathway - cell viability counter screen (AID 743064). Also: nearly all actives have a fitted effect of over 50% in size. The gist of the method:
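Same-well viability check: GH3.TRE-Luc cells stimulated with 1 nM T3 alongside test compound for 23.5 h, followed by CellTiter-Fluor fluorescence.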

Test [2] concerns the target Estrogen receptor (Homo sapiens) (UniProt P03372). The test is described as follows: qHTS assay to identify small molecule antagonists of the estrogen receptor alpha (ER-alpha) signaling pathway (AID 743069; active = well fitted curve in the direction sought with a large enough effect in the signal ratio in the repeat runs, not every such curve was filed as active; the % refers to the signal ratio). The essentials:
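Estradiol-stimulated ER-alpha-UAS-bla HEK293 cells, 18 hr compound exposure at 37C. LiveBLAzer B/G substrate, 2 hr RT, fluorescence read.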

Test [3] can be described thus: qHTS assay to identify small molecule antagonists of the estrogen receptor alpha (ER-alpha) signaling pathway - cell viability counter screen (AID 743074; calls by dose curve;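 also: HEK293 cells carrying ER-alpha-UAS-bla reporter stimulated with 17beta-estradiol; nearly all actives have a fitted effect of over 45% in size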). A general note: Quantitative high-throughput screening tests each substance at several concentrations.
The target in test [4] is Estrogen receptor (Homo sapiens) (UniProt P03372). The test is described as follows: qHTS assay to identify small molecule agonists of the estrogen receptor alpha (ER-alpha) signaling pathway (AID 743075; calls by dose curve;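 also: HEK293 GripTite cells with ER-alpha and UAS-driven beta-lactamase reporter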).
Chain of Estrogen receptor (Homo sapiens) (P03372 whole entry, looked up): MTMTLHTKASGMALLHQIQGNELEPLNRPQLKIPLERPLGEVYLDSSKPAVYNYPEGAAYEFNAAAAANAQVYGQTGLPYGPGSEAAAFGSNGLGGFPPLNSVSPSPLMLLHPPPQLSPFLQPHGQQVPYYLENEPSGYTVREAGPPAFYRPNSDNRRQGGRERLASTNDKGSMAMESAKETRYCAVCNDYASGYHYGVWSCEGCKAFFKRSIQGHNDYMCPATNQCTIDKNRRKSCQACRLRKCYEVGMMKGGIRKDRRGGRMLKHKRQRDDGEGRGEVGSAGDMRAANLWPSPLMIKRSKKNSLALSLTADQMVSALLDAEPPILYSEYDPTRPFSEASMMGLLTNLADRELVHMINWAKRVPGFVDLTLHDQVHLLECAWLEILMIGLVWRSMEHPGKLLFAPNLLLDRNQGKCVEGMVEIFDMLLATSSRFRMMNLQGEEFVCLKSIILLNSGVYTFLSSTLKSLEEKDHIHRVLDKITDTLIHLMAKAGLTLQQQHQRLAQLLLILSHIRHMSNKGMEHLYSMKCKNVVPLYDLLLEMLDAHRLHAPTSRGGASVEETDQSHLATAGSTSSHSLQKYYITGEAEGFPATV
Test [5] shares this target. In words: qHTS assay to identify small molecule agonists of the estrogen receptor alpha (ER-alpha) signaling pathway using the BG1 cell line (AID 743079). Also: nearly all actives have a fitted effect of over 20% in size.
Test [6] is described as follows: qHTS assay to identify small molecule antagonists of the estrogen receptor alpha (ER-alpha) signaling pathway using the BG1 cell line (AID 743080; calls by dose curve;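 also: BG1 cells stimulated with 17beta-estradiol alongside compound; nearly all actives have a fitted effect of over 25% in size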; also: potency is read from the fitted curve at half-maximal effect; as to activity change, negative = inhibition: series mostly up to about 70 µM). The essentials: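 BG1-Luc-4E2 cells (endogenous full-length ER-alpha, 4xERE luciferase) hormone-starved 5 days in charcoal-stripped FBS, plated 4,000/well for 24 h, then compound plus 17beta-estradiol for 21.5 h at 37 C; ONE-Glo luminescence read.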

The nature of test [7]: qHTS assay to identify small molecule antagonists of the estrogen receptor alpha (ER-alpha) signaling pathway using the BG1 cell line - cell viability counter screen (AID 743081).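 Also: compound given together with 17beta-estradiol as the ER stimulus; series mostly up to about 70 µM; nearly all actives have a fitted effect of over 45% in size.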
In a further test the target is Aromatase (Homo sapiens) (UniProt P11511). The test is described as follows: qHTS assay to identify aromatase inhibitors (AID 743083). Also: series mostly up to about 70 µM; nearly all actives have a fitted effect of over 55% in size.
Chain of Aromatase (Homo sapiens) (P11511 whole entry, looked up): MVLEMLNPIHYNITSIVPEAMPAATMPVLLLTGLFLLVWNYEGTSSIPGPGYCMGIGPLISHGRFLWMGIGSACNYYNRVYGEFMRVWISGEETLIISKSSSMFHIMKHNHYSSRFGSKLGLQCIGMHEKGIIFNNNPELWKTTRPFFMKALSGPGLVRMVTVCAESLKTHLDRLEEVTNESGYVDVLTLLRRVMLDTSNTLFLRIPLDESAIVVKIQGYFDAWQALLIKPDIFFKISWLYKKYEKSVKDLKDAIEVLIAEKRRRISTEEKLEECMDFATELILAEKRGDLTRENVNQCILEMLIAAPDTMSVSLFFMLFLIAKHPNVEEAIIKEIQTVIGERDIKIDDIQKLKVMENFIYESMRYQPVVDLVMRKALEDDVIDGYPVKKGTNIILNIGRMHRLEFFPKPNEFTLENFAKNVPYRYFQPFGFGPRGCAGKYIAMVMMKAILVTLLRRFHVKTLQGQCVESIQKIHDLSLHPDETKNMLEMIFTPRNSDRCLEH
Test [8] in a line: qHTS assay to identify aromatase inhibitors - cell viability counter screen (AID 743084).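 Also: cells stimulated with testosterone during compound exposure; nearly all actives have a fitted effect of over 55% in size.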
The target of test [9] is Aryl hydrocarbon receptor (Homo sapiens) (UniProt P35869). The test is described as follows: qHTS assay to identify small molecule that activate the aryl hydrocarbon receptor (AhR) signaling pathway (AID 743085). Also: nearly all actives have a fitted effect of over 15% in size. Also: potency is read from the fitted curve at half-maximal effect.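 As to activation: HG2L7.5c1 human HepG2 liver cells with stably integrated DRE-driven firefly reporter; series mostly up to about 70 µM.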 The essentials:
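Reporter assay in engineered HepG2 line HG2L7.5c1, whose plasmid carries twenty dioxin responsive elements upstream of firefly luciferase. Treatment lasted 24 h at 37C; ONE-Glo luminescence gauged induction.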

A short description of test [10]: qHTS assay to identify small molecule that activate the aryl hydrocarbon receptor (AhR) signaling pathway - cell viability counter screen (AID 743086).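 Also: HepG2 liver cells carrying the AhR DRE luciferase reporter; series mostly up to about 70 µM; nearly all actives have a fitted effect of over 45% in size.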 The essentials:
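HepG2-AhR-luc (HG2L7.5c1) cells, 4000/well, were preincubated 5 h at 37C, exposed to compound in qHTS format for 24 hr at 37C, then given CellTiter-Fluor for 30 min; viability was read as fluorescence in the reporter wells.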

For test [11], the target named is Peroxisome proliferator-activated receptor gamma (Homo sapiens) (UniProt P37231). The test is described as follows: qHTS assay to identify small molecule antagonists of the peroxisome proliferator-activated receptor gamma (PPARg) signaling pathway (AID 743191; calls by dose curve; also: series mostly up to about 63 µM; nearly all actives have a fitted effect of over 30% in size). The gist of the method: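 GeneBLAzer PPARg UAS-bla HEK293H cells carrying a UAS-driven beta-lactamase reporter were plated at 3000 cells/well, preincubated 5 h at 37C, then given compound for 17 h at 37C; LiveBLAzer B/G FRET substrate was read after 1 h at room temperature.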
Chain of Peroxisome proliferator-activated receptor gamma (Homo sapiens) (P37231 whole entry, looked up): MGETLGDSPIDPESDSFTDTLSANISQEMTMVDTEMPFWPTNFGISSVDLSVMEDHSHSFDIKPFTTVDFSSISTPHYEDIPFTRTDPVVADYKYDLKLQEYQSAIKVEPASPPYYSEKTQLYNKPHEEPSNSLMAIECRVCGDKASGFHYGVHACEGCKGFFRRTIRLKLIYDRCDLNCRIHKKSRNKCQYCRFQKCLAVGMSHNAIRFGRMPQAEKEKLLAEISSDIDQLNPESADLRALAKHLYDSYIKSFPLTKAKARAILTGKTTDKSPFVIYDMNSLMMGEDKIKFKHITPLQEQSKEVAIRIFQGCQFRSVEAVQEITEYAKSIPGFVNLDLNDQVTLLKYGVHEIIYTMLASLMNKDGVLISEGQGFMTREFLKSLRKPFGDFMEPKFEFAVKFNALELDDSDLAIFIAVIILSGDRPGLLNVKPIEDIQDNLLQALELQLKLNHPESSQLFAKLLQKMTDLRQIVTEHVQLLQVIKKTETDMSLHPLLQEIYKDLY

The nature of test [12]: qHTS assay to identify small molecule antagonists of the peroxisome proliferator-activated receptor gamma (PPARg) signaling pathway - cell viability counter screen (AID 743194). Also: nearly all actives have a fitted effect of over 55% in size. The gist of the method:
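PPARg-UAS-bla HEK293H cells were plated, rested 5 h at 37 C, then treated with compounds plus rosiglitazone (50 nM final) for 17 h at 37 C; viability was then read by CellTiter-Glo luminescence after 30 min at room temperature.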

Test [13] in a line: qHTS assay for small molecule agonists of the antioxidant response element (ARE) signaling pathway - cell viability counter screen (AID 743203; calls by dose curve; also: nearly all actives have a fitted effect of over 55% in size). The essentials:
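ARE-bla HepG2 cells were plated, rested 5 h at 37C/5% CO2, then exposed to compounds in DMSO for 16 h. Viability was read as CellTiter-Glo luminescence after 30 min at room temperature, in the same wells as the ARE screen.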

The nature of test [14]: qHTS assay for small molecule activators of the heat shock response signaling pathway (AID 743210; active = well fitted activation curve with a large enough effect in the signal ratio in the repeat runs, with a control signal flat, not every such curve was filed as active; the % refers to the signal ratio;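 also: HeLa cells with beta-lactamase reporter driven by heat shock elements; series mostly up to about 63 µM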). The essentials: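 Reporter gene assay: HeLa cells stably bearing an HSE-bla construct, compound treatment 5 h at 37 C, LiveBLAzer substrate 2.5 h at RT, fluorescence intensity.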
Test [15] can be described thus: qHTS assay to identify small molecule antagonists of the thyroid receptor (TR) signaling pathway (AID 743065). The essentials: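 GH3.TRE-Luc rat pituitary cells carrying two TR response elements driving luciferase were plated for 4 h, given compound plus 1 nM T3 (final), and incubated 23.5 h at 37 C. ONE-Glo luminescence measured reporter inhibition; CellTiter-Fluor fluorescence tracked cytotoxicity.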

The test system of test [16] is thyroid hormone receptor (rat, GH3 cells). The test is described as follows: qHTS assay to identify small molecule agonists of the thyroid receptor (TR) signaling pathway (AID 743066; calls by dose curve).
Test [17] can be described thus: qHTS assay for small molecule agonists of the antioxidant response element (ARE) signaling pathway (AID 743202; active = well fitted activation curve with a large enough effect in the signal ratio in the repeat runs, not every such curve was filed as active; the % refers to the signal ratio). The essentials:
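Compounds delivered in DMSO to ARE-bla HepG2 cells (2,000 cells/well, pre-incubated 5 h) and left 16 h at 37 C. LiveBLAzer B/G FRET substrate then added for 2 h at RT before fluorescence reading.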

Test [18] is described as follows: qHTS assay for small molecule activators of the heat shock response signaling pathway - cell viability counter screen (AID 743209). Also: nearly all actives have a fitted effect of over 50% in size. The gist of the method: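 HSE-bla HeLa cells plated overnight, then exposed to Tox21 compounds (23 nL in DMSO) for 5 h at 37 C. After the bla reporter read, CellTiter-Glo was added in the same wells and luminescence read after 30 min at room temperature.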

Test [19] has as its target Peroxisome proliferator-activated receptor gamma (Homo sapiens) (UniProt P37231). The test is described as follows: qHTS assay to identify small molecule agonists of the peroxisome proliferator-activated receptor gamma (PPARg) signaling pathway (AID 743094; active = well fitted activation curve with a large enough effect in the signal ratio in the repeat runs, not every such curve was filed as active; the % refers to the signal ratio). The gist of the method: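 GeneBLAzer PPARg UAS-bla HEK293H cells were plated, rested 5 h, then exposed to compounds for 17 h at 37C. Beta-lactamase activity was read by LiveBLAzer B/G FRET substrate fluorescence after 1 h at room temperature.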

Results filed as inconclusive are left out. Unmarked numbers belong to inactive results. The source made the active and inactive calls. Unless noted, calls follow the shape of the dose curve; as a rule, active = well fitted curve in the direction sought with a large enough effect in the repeat runs; inconclusive = weak or mixed curves; inactive = no such curve, though single readings can be large; an effect the other way counts as inactive or inconclusive.
% is scaled to controls: 0 for no effect and ±100 for the full control effect.

Chain of Aryl hydrocarbon receptor (Homo sapiens) (P35869 whole entry, looked up): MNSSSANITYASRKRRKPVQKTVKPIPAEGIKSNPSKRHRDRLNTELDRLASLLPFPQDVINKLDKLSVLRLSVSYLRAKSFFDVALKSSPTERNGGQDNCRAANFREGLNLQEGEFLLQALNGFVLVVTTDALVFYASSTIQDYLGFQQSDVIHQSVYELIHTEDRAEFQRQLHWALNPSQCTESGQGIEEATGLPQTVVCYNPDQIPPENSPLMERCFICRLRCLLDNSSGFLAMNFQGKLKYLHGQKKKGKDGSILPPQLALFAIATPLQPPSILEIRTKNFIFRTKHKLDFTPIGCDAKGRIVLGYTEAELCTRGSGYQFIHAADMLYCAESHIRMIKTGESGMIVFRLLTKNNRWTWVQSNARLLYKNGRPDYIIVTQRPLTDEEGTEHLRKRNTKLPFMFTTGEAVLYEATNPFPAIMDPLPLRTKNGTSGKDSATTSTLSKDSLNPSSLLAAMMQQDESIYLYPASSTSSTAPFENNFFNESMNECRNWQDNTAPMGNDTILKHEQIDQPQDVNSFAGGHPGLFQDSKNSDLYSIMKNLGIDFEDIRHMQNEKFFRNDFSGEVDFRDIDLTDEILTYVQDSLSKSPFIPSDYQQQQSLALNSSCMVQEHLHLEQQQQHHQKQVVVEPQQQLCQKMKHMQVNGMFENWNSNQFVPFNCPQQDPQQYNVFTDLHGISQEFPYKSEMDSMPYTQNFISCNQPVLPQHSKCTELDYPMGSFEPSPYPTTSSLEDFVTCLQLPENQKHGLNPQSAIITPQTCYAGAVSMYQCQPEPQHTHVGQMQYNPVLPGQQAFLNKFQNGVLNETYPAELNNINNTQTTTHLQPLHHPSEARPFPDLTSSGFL

Regarding `O=S(=O)(O)c1cc(Cl)c(Cl)cc1Cl`, the Potency result in test [1], in test [2], in test [4], in test [5], in test [6] and in test [7] was “inactive” throughout. For the same molecule, the Potency entry (in the test with Aromatase (Homo sapiens); in test [8]; in test [9]; in test [10]; in test [11]; in test [12]) was “inactive” throughout. The Potency entry in [13] was “inactive”. The result in test [3] and in test [14] was inactive.

Take `OCC(O)c1ccccc1` (stereo not drawn): the Potency entry in test [15], in test [2], in [4], in test [5], in test [6] and in test [7] was “inactive” each time. The Potency entry (with Aromatase (Homo sapiens); in test [8]; in test [9]; in test [10]; in test [12]; in test [17]) was “inactive” each time. In addition, the Potency entry in test [13] was “inactive”. For the same molecule, the molecule was called inactive in [16] and in [3].

`CCOC(C)OCC`: the Potency entry (in [1]; in test [7]; in the test with Aromatase (Homo sapiens); in [8]; in test [9]; in test [10]) was “inactive” throughout. For the same molecule, the Potency entry in test [12] and in test [13] was “inactive” throughout. In addition, the call in test [3] and in test [18] was inactive.

On to `N#C[C@@H]1CC(F)(F)CN1C(=O)CNC1CC2CCC(C1)N2c1ncccn1` (stereo partly drawn), for which the Potency entry (in test [1]; in test [2]; in test [4]; in [5]; in test [7]; with Aromatase (Homo sapiens)) was “inactive” in each case. The Potency entry in [8], in test [9], in test [10], in [19], in test [11] and in test [12] was “inactive” each time. The Potency result in test [13] is “inactive”. Besides, the molecule was called inactive in test [3] and in test [18].

`CCCCCCC/C=C/C=O`: the Potency entry (in test [1]; in test [4]; in [5]; in test [6]; in test [7]; in the test with Aromatase (Homo sapiens)) was “inactive” throughout. Moreover, the Potency entry in [8], in test [9], in test [10], in test [19] and in test [13] was “inactive” in each case. Also, the outcome in test [16], in [3] and in [18] was inactive.

Regarding `c1ccc(CN(Cc2ccccc2)Cc2ccccc2)cc1`, the Potency entry (in [1]; in [7]; with Aromatase (Homo sapiens); in test [8]; in test [9]; in test [10]) was “inactive” in each case. The Potency result in [13] was “inactive”. The molecule was classed as inactive in test [16], in test [3] and in test [14].

As to `Clc1cccc(C(c2ccc3nc[nH]c3c2)n2ccnc2)c1` (stereo not drawn), the Potency entry in test [1], in test [2], in [4], in test [7], in test [8] and in test [10] was “inactive” in each case. The Potency result in test [19], in test [12], in [17] and in [13] was “inactive” each time. For the same molecule, the call in test [16] and in [14] was inactive. Moreover, the Potency in test [6] was 11.9 µM (active); in test [9] it was 2.66 µM (active).

On to `CCCCOC(=O)C(C)Oc1ccc(Oc2ccc(C(F)(F)F)cn2)cc1` (stereo not drawn), for which the Potency result in test [1], in test [4], in test [5], in test [6], in test [7] and in test [8] was “inactive” each time. For the same molecule, the Potency result in [9], in test [10], in [19], in test [12] and in test [13] was “inactive” in each case. The result in test [16], in [3] and in [18] was inactive.

Take `CCCCCCCCCCCCCCCCCCCl`: the activity, negative = inhibition in test [15] was 15% [at 8.44 µM]; in [2], -5.29% [at 6.71 µM]; in the test with Aromatase (Homo sapiens), 13.8% [at 8.47 µM]. Besides, the activation in test [16] is 7.57% [at 8.08 µM]; in test [4], -1.63% [at 6.71 µM]; in test [5], -11% [at 8.47 µM]; in test [9] it was -0.694% [at 8.47 µM]; in [17] it was -2.23% [at 8.36 µM]; in test [14], -1.98% [at 5.95 µM]. Besides, in [3], the activity, negative = cytotoxicity is -22.2% [at 6.72 µM]. The activity change, negative = inhibition in test [6] is 0.197% [at 8.47 µM]. Besides, the activity change, negative = cytotoxicity in test [7] was -0.138% [at 8.47 µM]; in [8] it was 0.528% [at 8.47 µM]; in [12] it was 3.5% [at 5.95 µM]; in [18], -2.21% [at 5.95 µM]. The viability change, negative = cytotoxic in test [10] was -5.7% [at 8.47 µM]; in test [13], 1.36% [at 8.36 µM]. Besides, the ratio activity, negative = inhibition in [11] was 3.29% [at 5.95 µM].

As to `C=C[Si]1(C)O[Si](C)(C=C)O[Si](C)(C=C)O[Si](C)(C=C)O1` (stereo not drawn), the Potency result (in test [1]; in test [7]; with Aromatase (Homo sapiens); in test [8]; in [9]; in test [10]) was “inactive” each time. For the same molecule, the Potency result in [19], in test [11], in test [12], in test [17] and in test [13] was “inactive” each time. The call in test [16] and in [3] was inactive.
